The values below come from PubChem BioAssay AID1259415 (National Center for Advancing Translational Sciences (NCATS), 2018).

Where “and” joins values, the source holds several entries; their conditions need not be identical. Identical values can stand only once. The campaign covered roughly 410,000 compounds. About 18,000 (4.4%) were called active. Another 7% or so got no clear call; they are omitted. No stated cut-off is given here; in the data, active means activity change below about -60%; inconclusive means no clear call, values can overlap the other calls; inactive means above about -39%. Shown is part of a subset that was picked to be rich in actives.
On the % scale 0 is the no-effect control and ±100 the full control effect.

The assay is described as follows: qHTS Assay for inhibitors of the human cytomegalovirus (HCMV). The following applies: HFF cells, HCMV-luciferase reporter, 72 h; at 57.5 µM; hits give low values. The procedure, abridged: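 Luciferase read-out from HCMV-luciferase-infected HFFs (MOI 1 PFU/cell) 72 h post infection at 37C; compounds added after 16 h cell attachment; activity normalized between buffer-only basal and Salinomycin (10uM) inhibitor controls.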
Background: Quantitative high-throughput screening tests each substance at several concentrations.
`COc1ccc(Cc2n[nH]c(=S)n2NC(=O)Nc2ccc(C)cc2)cc1`: the activity change, negative = inhibition is 4.71% (inactive).
With `COC(=O)[C@@]1(C#N)CC(=O)N([C@@H](C)c2ccccc2)[C@H]1c1ccccc1` the figure was -35.4% (inactive); with `O=S(=O)(NCCc1nnc2ccc(SCc3ccc(Cl)cc3Cl)nn12)c1ccccc1`, 5.81% (inactive); with `CCOC(=O)C1CCCN(CC(=O)Nc2cc(C)c3c(=O)oc4ccccc4c3n2)C1` (centres undefined), 17.3% (inactive).
Then `CC(=O)NC(c1ccccc1)c1nc(-c2cccc(C(C)C)c2)cs1` (centres undefined), with -66.8% (active).
For `Cc1ccc(-c2nnc(SCC(=O)NCc3ccccc3)nc2-c2ccc(C)cc2)cc1`, the activity change, negative = inhibition is -16.5% (inactive).
Then `Cc1nc2c(-c3ccc(F)cc3)c(C)nn2c(C)c1CCC(=O)N1CCN(c2ccccn2)CC1`, with -68.5% (active).
With `CC1=C(C(=O)Nc2ccccc2)C(c2ccc(C)cc2)n2nc(SCc3ccccc3C)nc2N1` (centres undefined) the figure was 1.28% (inactive).
Then `CCOC(=O)c1c(C)oc2nc(C)nc(N(CC(C)C)CC(C)C)c12`, with -31.4% (inactive).
For `CC(NC(=O)c1ccco1)c1ccc2c(c1)OCO2` (centres undefined), the activity change, negative = inhibition is 11.5% (inactive).
As to `Cc1ccccc1CS(=O)(=O)CC1Nc2ccc(C(=O)NCc3ccc(Cl)cc3)cc2NC1=O` (centres undefined), the activity change, negative = inhibition was 2.23% (inactive).
For the molecule `COc1ccc(Cl)cc1NC(=O)CN(C)C(=O)c1cc(-c2cccs2)nn1-c1ccccc1`, the activity change, negative = inhibition is -21.5% (inactive).
Then `COc1ccc(C(C[N+](=O)[O-])n2nc(C)cc2C)cc1` (centres undefined), with -11% (inactive); and `COCCNC(=O)c1ccc(N2CCC3(CC2)OCCO3)c([N+](=O)[O-])c1`, with -4.44% (inactive); and `CN(Cc1ccccc1)c1ncnc2onc(-c3ccc(F)cc3)c12`, with -33.7% (inactive).
`O=C(N/N=C/C=C/c1ccccc1)C1CC1(c1ccccc1)c1ccccc1` (centres undefined): the activity change, negative = inhibition was -22.7% (inactive).
For the molecule `CSc1ccc(Cl)c(C(=O)OCC(=O)N2CC(C)OC(C)C2)c1` (centres undefined), the activity change, negative = inhibition was -9.66% (inactive).
On to `CCCCOC(=O)CSc1ncnc2sc3c(c12)CCC(C)C3` (centres undefined), for which the activity change, negative = inhibition was -8.12% (inactive).
Then `Cn1c(=O)n(C)c2cc(NS(=O)(=O)c3ccc(F)cc3)ccc21`, with 1.03% (inactive) and 221% (inactive); and `CCNS(=O)(=O)c1ccc(CCC(=O)N2CCN(c3cc(Cl)ccc3C)CC2)cc1`, with -68.5% (active).
With `CCN(CC)C(=O)c1ccc(NC(=O)c2cc(-n3cnnc3)ccc2Cl)cc1` the figure was 34.8% (inactive).
Then `CCC(CC)C(=O)Nc1ccc(S(=O)(=O)Nc2nccs2)cc1`, with -32.7% (inactive); and `COc1ccc(-c2cc(=O)oc3cc(OC(C)C(=O)Nc4ccc(CN5CCOCC5)cc4)ccc23)cc1` (centres undefined), with -70.7% (active); and `CCN1C(=O)c2ccccc2S(=O)c2ccc(C(=O)NCc3ccc(F)cc3)cc21` (centres undefined), with 6.08% (inactive).
For the molecule `Cn1cnnc1SCC(=O)NNC(=O)COc1ccc(Br)cc1`, the activity change, negative = inhibition was -26.5% (inactive).
Consider `CCOc1ccc2nc(N3CCC(C(=O)Nc4cc(C)ccc4C)CC3)sc2c1`, for which the activity change, negative = inhibition is 20% (inactive).
Then `Cc1ccc(CCNC(=O)c2ccc(CS(=O)(=O)Cc3cccc(C)c3)o2)cc1`, with -17.4% (inactive).
With `c1ccc2c(C[n+]3csc4ccccc43)cccc2c1` the figure was 91.5% (inactive); with `Cc1occc1C(=O)NC1CCCN(Cc2ccc(CC(C)C)cc2)C1` (centres undefined), -69.3% (active); with `COc1cc(OC)c(NC(=O)N2CC3CCCN3c3ccccc32)cc1Cl` (centres undefined), -10.2% (inactive).
With `CCOC(=O)c1cccc(NS(=O)(=O)c2cn(C)c(C)n2)c1` the figure was 2.44% (inactive).
Consider `Cn1nnnc1SCC(=O)Nc1cccc(S(=O)(=O)N2CCCCC2)c1`, for which the activity change, negative = inhibition was -105% (active).
Then `O=C(NCCc1ccccc1)c1ccc2c(c1)N(Cc1ccc(F)cc1)C(=O)c1ccccc1S2(=O)=O`, with 10.3% (inactive); and `O=S(=O)(c1ccc(Cl)s1)N1CCC2(CC1)OCCO2`, with -18.3% (inactive); and `CCn1nc(C)c(NC(=O)/C=C/c2ccc(OC)c(COc3ccc(Br)cc3)c2)c1C`, with -68% (active).
Then `CCOC(=O)c1sc(/N=C/C2=C(O)CC(C)(C)CC2=O)c(C(=O)OCC)c1C`, with -33.1% (inactive); and `CCC(C)c1ccc2oc(-c3ccc(NC(=O)c4cc5ccccc5o4)cc3)nc2c1` (centres undefined), with -17.9% (inactive); and `Cc1c(Cl)cccc1NC(=O)C1CCCN(C(=O)c2cnn(-c3ccccc3)c2-n2cccc2)C1` (centres undefined), with -29.6% (inactive).
With `Cc1cc(N2CCN(c3cccc(C(F)(F)F)c3)CC2)n2nc(-c3ccccc3)nc2n1` the figure was -20.6% (inactive); with `CC1=C(C)CC(C(=O)NC(C)CCc2ccccc2)C(C(=O)O)C1` (centres undefined), 16.1% (inactive).
As to `C=CCNc1ncnc2ccc(Br)cc12`, the activity change, negative = inhibition is -60.6% (active).
As for `CC(C)(C)c1ccc(C(=O)NCc2nnc(SCC(=O)N3CCCc4ccccc43)n2-c2ccccc2)cc1`, the activity change, negative = inhibition is -18.4% (inactive).
With `COc1ccccc1CNC(=O)c1ccc(NC(=O)N2CC(C)Sc3ccccc32)cc1` (centres undefined) the figure was -6.59% (inactive); with `CC(C)c1ccc(NC(=O)CN(C)S(=O)(=O)c2ccc3c(c2)c(=O)n(C)c(=O)n3C)cc1`, -106% (active).
Then `Cc1cccc(C(CC(=O)NCC2(c3ccccc3)CCCC2)c2ccccc2)c1O` (centres undefined), with -38.6% (inactive).
Then `COC(=O)[C@]12C[C@H](CC(=O)NCCC(C)C)C(=O)N(CCc3ccc(OC)c(OC)c3)C1=C[C@H](C(C)(C)C)O[C@@H]2C`, with 13.1% (inactive); and `CCOC(=O)c1c(-c2cccc(C)c2)csc1NC(=O)c1c(-c2ccccc2)noc1C`, with -94% (active).
As to `Cn1c(SCC(=O)Nc2cccc(O)c2)nnc1-c1ccc(S(=O)(=O)N2CCOCC2)cc1`, the activity change, negative = inhibition is -70.3% (active).
Then `Cc1cc(Br)ccc1NC(=S)NC1CCCC1`, with -24.2% (inactive); and `COc1cc(OC)c(OC)cc1/C=C/c1nc2ccccc2c(=O)n1-c1ccc(Br)c(C)c1`, with 3.49% (inactive).
Then `CCCCN(C)S(=O)(=O)c1ccc(C(=O)Nc2sc3c(c2C(N)=O)CC(C)(C)NC3(C)C)cc1`, with -1.57% (inactive); and `O=C(c1cccc(F)c1)N1CCN(c2ccc([N+](=O)[O-])c(N3CCCCC3)c2)CC1`, with -60.2% (active); and `COc1cc2c(cc1OC)C(C(=O)NCc1ccco1)C1c3ccccc3CCN1C2=O` (centres undefined), with 3.83% (inactive).
Then `Cc1nc2ccn(Cc3cccnc3)c(=O)c2cc1C(=O)N1CCN(c2ccccc2F)CC1`, with 10.9% (inactive).
`COc1cc(OC)cc(C(=O)Nc2cc3nn(-c4ccccc4)nc3cc2Cl)c1`: the activity change, negative = inhibition is 99.1% (inactive).
For the molecule `COc1ccccc1/C=C/c1nc(C#N)c(NC(C)c2ccccc2)o1` (centres undefined), the activity change, negative = inhibition is 81.4% (inactive).
With `Cc1ccn2c(Nc3ccc4c(c3)OCCO4)c(-c3ccc(C)s3)nc2c1` the figure was 10.7% (inactive); with `O=C(CCS(=O)(=O)c1ccccc1)N(Cc1cccnc1)c1nc2c(F)cccc2s1`, 112% (inactive); with `O=C(CCCN1C(=O)C(c2ccccc2)Oc2cccnc21)Nc1ccccc1Br` (centres undefined), 4.91% (inactive).
Then `CC(=O)NC(c1ccccc1)c1nc(-c2ccccc2C)cs1` (centres undefined), with -25.4% (inactive).
With `CCOc1ccc(NC(=O)c2c(NCc3cccc(OC)c3OC)sc3c2CCC3)cc1` the figure was 13% (inactive); with `O=S(=O)(c1ccc(Br)cc1)c1nc(-c2ccccc2)oc1NCc1cccnc1`, -3.8% (inactive); with `COc1ccccc1NC(=O)CSC1=Nc2ccccc2C2=NC(CC(=O)NCc3cccs3)C(=O)N12` (centres undefined), 11.4% (inactive).
For `O=C(NNC(=O)c1ccco1)Nc1ccccc1`, the activity change, negative = inhibition was -62% (active).
With `CC1CCCCC1NC(=O)CCS(=O)(=O)c1ccc2c(c1)NC(=O)CO2` (centres undefined) the figure was -22.8% (inactive).
Then `CC1Cc2ccccc2N1CC(=O)Nc1ccc(S(N)(=O)=O)cc1` (centres undefined), with -32.9% (inactive).
Then `CCN(CC)c1ccc(C2C(C(N)=O)=C(C)Nc3nc(SCc4ccccc4)nn32)cc1` (centres undefined), with -90.4% (active).
With `O=C(COc1ccc(Cl)cc1)N(Cc1ccco1)Cc1ccco1`, the activity change, negative = inhibition is -22.5% (inactive).
Then `CC(C)c1ccc(-c2noc(C3CCCN(S(C)(=O)=O)C3)n2)cc1` (centres undefined), with -15.2% (inactive).
Then `COc1ccc(CCNC(=O)c2cnc3sc(N4CCCCCC4)nn3c2=O)cc1OC`, with 0.444% (inactive).
Then `O=C(CC1N=C2c3ccccc3N=C(SCc3cccc(Cl)c3)N2C1=O)NCc1ccc2c(c1)OCO2` (centres undefined), with -15.6% (inactive); and `Cc1ccc(CN2C(=O)SC(Nc3ccccc3)C2=O)cc1` (centres undefined), with 4.93% (inactive).
`COC(=O)c1ccc(Cn2c(SCC(=O)N(C)c3ccccc3)nc3ccccc32)cc1`: the activity change, negative = inhibition was -6.59% (inactive).
With `Cc1ccccc1CNC(=O)c1ccc(NC(=O)N2CCCCc3ccccc32)cc1`, the activity change, negative = inhibition was -4.65% (inactive).
With `O=C(CSc1nc(C2CC2)nc2ccccc12)Nc1ccc2c(c1)OCCO2` the figure was -71.4% (active); with `COc1ccc(C2=CC(c3ccccc3Cl)n3nc(-c4ccc(Cl)cc4)nc3N2)cc1` (centres undefined), -32.6% (inactive); with `COC(=O)CC(CC(=O)OC)n1cccc1`, 19.2% (inactive).
With `O=C(CSCc1c(Cl)cccc1Cl)NN1C(=O)c2ccccc2C1=O` the figure was 12.2% (inactive); with `COc1ccc(-c2nc(-c3ccccc3)no2)c(OC)c1`, -60.9% (active).
For the molecule `CCN1CCN(Cc2nc3c(c(=O)n(C)c(=O)n3C)n2CC(=O)c2ccccc2)CC1`, the activity change, negative = inhibition was -5.14% (inactive).
As for `Cc1ccc(CCNC(=O)CN2C(=O)CSc3ccc(S(=O)(=O)N4CCOCC4)cc32)cc1`, the activity change, negative = inhibition was -26.9% (inactive).
With `CC(C)CC1NC(=O)c2cc(Cl)ccc2-n2c1nc1ccccc1c2=O` (centres undefined) the figure was -99.6% (active); with `COc1ccccc1N1CCN(C2C(=O)c3ccccc3N2C(C)=O)CC1` (centres undefined), 0% (inactive).
With `CN(CC(=O)NCc1ccc(Cl)cc1)S(=O)(=O)c1cccs1` the figure was -18.2% (inactive); with `O=C(CCNc1n[nH]c(=O)[nH]c1=O)N/N=C\c1ccc(Br)cc1`, 0% (inactive); with `CCC1(CC)NC(=O)N(CC(=O)OCC(=O)NC(=O)c2ccccc2)C1=O`, -39.9% (inactive).
In the case of `Cc1cccc(N2CCN(C(=O)CCn3c(=O)c4cccn4c4cccnc43)CC2C)c1` (centres undefined), the activity change, negative = inhibition is 15% (inactive).
`CC(NC(=O)c1cc2c(=O)n3ccccc3nc2n(C(C)C)c1=N)c1ccccc1` (centres undefined): the activity change, negative = inhibition is 0.208% (inactive).
Then `O=C1/C(=C/c2cccs2)CCC1C1CCCC1` (centres undefined), with -34.7% (inactive).
